Records with an inconclusive call do not appear. Where a call stands in place of a potency, no number is given. The source made the active and inactive calls. The call rests on the fitted dose curve; in most records, active means well fitted activation curve with a large enough effect in the signal ratio in the repeat runs (not every such curve was filed as active); inconclusive means weak or mixed curves, or effect the other way; inactive means no such curve, though single readings can be large or run the other way; the % refers to the signal ratio.

Chain of Glucocorticoid receptor (Homo sapiens) (P04150 whole entry, looked up): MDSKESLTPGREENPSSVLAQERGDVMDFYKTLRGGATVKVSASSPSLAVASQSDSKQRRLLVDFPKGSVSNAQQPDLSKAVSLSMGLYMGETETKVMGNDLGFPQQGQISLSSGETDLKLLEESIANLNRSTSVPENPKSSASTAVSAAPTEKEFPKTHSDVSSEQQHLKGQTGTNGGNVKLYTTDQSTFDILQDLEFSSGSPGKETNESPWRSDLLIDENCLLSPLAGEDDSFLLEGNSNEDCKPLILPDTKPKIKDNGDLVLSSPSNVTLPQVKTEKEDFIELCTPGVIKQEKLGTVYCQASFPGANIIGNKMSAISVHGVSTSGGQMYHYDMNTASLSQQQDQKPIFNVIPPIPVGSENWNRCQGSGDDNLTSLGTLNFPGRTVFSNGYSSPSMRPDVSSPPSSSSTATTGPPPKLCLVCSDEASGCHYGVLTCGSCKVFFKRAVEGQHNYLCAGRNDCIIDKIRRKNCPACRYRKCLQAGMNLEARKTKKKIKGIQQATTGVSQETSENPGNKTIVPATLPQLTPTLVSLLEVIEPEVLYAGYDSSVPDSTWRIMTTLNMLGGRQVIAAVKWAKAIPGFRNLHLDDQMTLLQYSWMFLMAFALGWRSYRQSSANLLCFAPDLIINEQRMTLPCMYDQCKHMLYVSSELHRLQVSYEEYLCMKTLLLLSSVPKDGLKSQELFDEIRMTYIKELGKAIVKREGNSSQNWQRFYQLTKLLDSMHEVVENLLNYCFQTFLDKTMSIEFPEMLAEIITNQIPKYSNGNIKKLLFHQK

For the assay, the target named is Glucocorticoid receptor (Homo sapiens) (UniProt P04150). Kind of assay: qHTS assay to identify small molecule agonists of the glucocorticoid receptor (GR) signaling pathway (AID 720691). The following applies: GR-bla HeLa, beta-lactamase reporter ratio, 18 h; series mostly up to 62.4 µM. The method in brief:
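HeLa GR-bla reporter line; cells pre-incubated 4 h, compound in DMSO 18 h at 37 C; LiveBLAzer B/G FRET substrate 2 h RT; fluorescence intensity read-out.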
In general terms: In qHTS, concentration-response curves come from the screen itself.
`Cc1c(Cl)c(=O)oc2cc(OP(=O)(OCCCl)OCCCl)ccc12`: the Potency result is “inactive”.

With `O=S(=O)(c1ccc(Cl)cc1)c1ccc(Cl)cc1`, the Potency result was “inactive”. In the case of `C=CCC1=C(C)C(OC(=O)C2C(C=C(C)C)C2(C)C)CC1=O` (configuration not stated) it was “inactive”; in that of `O=C(O)COc1nc(Cl)c(Cl)cc1Cl`, “inactive”. In the case of `CCCN(CC)CC1COC2(CCC(C(C)(C)C)CC2)O1` (configuration not stated) it was “inactive”. In the case of `ClC(Cl)=C(c1ccc(Cl)cc1)c1ccc(Cl)cc1`, the Potency result was “inactive”.

For the molecule `CCCCCCCCCCCCBr`, the Potency result was “inactive”. Regarding `O=c1[nH]c2ccccc2n1CCCN1CCC(n2c(=O)[nH]c3cc(Cl)ccc32)CC1`, the Potency entry is “inactive”. For `Cc1cc(N=Nc2ccccc2C)ccc1N`, the Potency result was “inactive”. In the case of `CC(C)CCCCCCCOP(=O)(Oc1ccccc1)Oc1ccccc1` it was “inactive”; in that of `BrC(Br)C(Br)(Br)Br`, “inactive”.

With `Nc1ccc(Cc2ccc(N)c(Cl)c2)cc1Cl`, the Potency entry is “inactive”.

These data come from PubChem BioAssay (Tox21).
